Reference: PubChem BioAssay AID430 (Sanford-Burnham Center for Chemical Genomics, 2006)
Among all 63,000 compounds or so, about 1,100 (1.7%) were called active. Cut-off read from the data, not from the text of the source: active = cytotoxicity above about 50%; inactive = the rest. For the sample, actives were picked, then their nearest neighbours and some compounds at random. Potency and affinity values are given separately.

Assay: HPDE-C7 pancreatic duct cell viability loss – fluorescence, HTS (AID 430);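 note: cells exposed to compound for 48 hours before viability readout; 0% = vehicle and 100% = reference cytotoxic drug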
Conditions: HPDE-C7 pancreatic duct cells viability, at 10 µM, stronger effect = higher value

SMILES	cytotoxicity
Cc1cc(Nc2cc(C)on2)n2ncnc2n1	1.6% (inactive)
NC1=NC(c2ccccc2Cl)n2c(nc3ccccc32)N1 (stereo unspecified)	7% (inactive)
CCOC(=O)Cc1nnc2c(Nc3ccc(Cl)cc3)nc3nonc3n12	68.3% (active)
O=C(OCCN1CCOCC1)c1cccnc1	0.3% (inactive)
COc1ccccc1-c1nnc2sc(-c3ccc(N(C)C)cc3)nn12	44.4% (inactive)
CCCCNc1cc(C)nc(NCc2ccccc2)n1	84.4% (active)
O=C1c2oc3ccc(F)cc3c(=O)c2C(c2ccccc2)N1CC1CCCO1 (stereo unspecified)	-14.4% (inactive)
CC(C)=C(C#N)c1nc2ccccc2s1	-8.8% (inactive)
Cc1csc(NC(=O)c2ccco2)n1	-14.7% (inactive)
COc1ccc(-c2oc(/N=C/N3CCOCC3)c(C#N)c2-c2ccc(OC)cc2)cc1	-7.7% (inactive)
CC1=C(C(=O)NC(C)c2ccc3c(c2)OCCO3)C2(CCC(C)CC2)OC1=O (stereo unspecified)	10.7% (inactive)
CCCCCOC(=O)c1ccc(NC(=O)c2ccco2)cc1	65.9% (active)
Cn1c2c(c(=O)n(C)c1=O)C(NC(=O)c1ccco1)(C(F)(F)F)C(=O)N2 (stereo unspecified)	-22.3% (inactive)
COc1ccccc1-c1cc(C(F)(F)F)nc(S(=O)(=O)CCCC(=O)NC(C)C)n1	28% (inactive)
O=S(=O)(Nc1cccc2cccnc12)c1ccc(S(=O)(=O)N2CCCC2)cc1	57.1% (active)
CCN(CC)S(=O)(=O)c1ccc2c(c1)nc(SCC(=O)NC1CC1)n2-c1ccccc1OC	3.8% (inactive)
Cc1cccc(Cc2c(C)nc3nc(SCC(=O)NCc4ccco4)nn3c2C)c1	45.8% (inactive)
COc1ccc(-c2cc(C(F)(F)F)nc(N3CCCCC3)n2)cc1OC	-20.9% (inactive)
Cc1ccc(Nc2nc(N)nc(CN3CCN(c4ccccc4)CC3)n2)cc1Cl	72.1% (active)
COc1ccc(OCC(=O)Nc2ccc3c(c2)nc(CCN2CCOCC2)n3C)cc1	10.7% (inactive)
O=c1c2ccccc2c(C=NCCO)c(O)n1-c1ccccc1	1.2% (inactive)
COc1ccc(S(=O)(=O)NCCSc2ccc(C)cc2)cc1OC	12.8% (inactive)

SMILES	cytotoxicity
CCOC(=O)C(C)Sc1nc2ccccc2c(=O)n1CC (stereo unspecified)	-15.7% (inactive)
CCNc1ccc2c(Cl)cc(=O)oc2c1	-2% (inactive)
CCCOc1ccc(S(=O)(=O)NCCN2CCOCC2)c2ccccc12	-13.1% (inactive)
CCOc1ccccc1NC(=O)CN(c1nccs1)S(=O)(=O)c1ccc(N)cc1	-20.7% (inactive)
COc1ccccc1C1C=C(c2ccc(C)cc2)Nc2nnnn21 (stereo unspecified)	-0.5% (inactive)
O=C(CCNC(=O)c1ccc(Br)o1)NCc1ccccc1Cl	-6.1% (inactive)
O=C(O)c1cccc(S(=O)(=O)Nc2ccc3oc(=O)sc3c2)c1	1.3% (inactive)
CCc1nc(SCC(=O)N2CCN(C(=O)c3ccco3)CC2)c2c3c(sc2n1)CCCC3	3% (inactive)
CCc1ccccc1N(CC(=O)N1CCN(c2ccccc2)CC1)S(C)(=O)=O	-3% (inactive)
Cc1nc2sc(C(c3ccccc3)N3CCN(CCO)CC3)c(O)n2n1 (stereo unspecified)	-1.3% (inactive)
CCS(=O)(=O)N1CCCC(C(=O)NCc2ccc3c(c2)OCO3)C1 (stereo unspecified)	-13.3% (inactive)
CCC(=O)Nc1nc2c(OC)ccc(C)c2s1	4% (inactive)
O=C(Nc1ncccc1Cl)c1cccc(F)c1	62.6% (active)
CCOC(=O)CSc1nnc2n(Cc3ccccc3)c(=O)c3c4c(sc3n12)CCC4	22.6% (inactive)
Cc1ccc2c(c1)C(c1ccc(F)cc1)N(C(=O)C1CC1)CC(=O)N2 (stereo unspecified)	-2% (inactive)
CCc1c(O)nc(SCC(=O)Nc2ccccc2)n(-c2ccccc2)c1=O	23% (inactive)
O=C(CSc1nnc(-c2cccs2)o1)N1CCOCC1	-10.3% (inactive)
OCCN(CC(O)Cn1ccc2ccccc21)CC(O)Cn1ccc2ccccc21 (stereo unspecified)	-4.1% (inactive)
COC(=O)C1(C)Nc2ccccc2C(=O)N1c1ccccc1C (stereo unspecified)	2.8% (inactive)
Cc1cc(C)n2nc(C(=O)NCc3ccco3)nc2n1	11.2% (inactive)
CN1CCN(c2ccccc2NC(=O)Cc2cn(C)c3ccccc23)CC1	-5.4% (inactive)
COc1cccc(C2=NOC(C(=O)NCc3ccccc3)C2)c1 (stereo unspecified)	61.7% (active)

SMILES	cytotoxicity
Cc1oc(-c2ccc(Cl)cc2)nc1CN1CCC(C(=O)N2CCN(Cc3ccccc3)CC2)CC1	9.6% (inactive)
CCOC(=O)c1sc(NC(C)=O)c(C(=O)OCC)c1C	4.3% (inactive)
CCOc1ccccc1-c1nn2c(Cc3ccccc3)nnc2s1	-4.2% (inactive)
CC(=O)Oc1ccc(N2C(=O)C3C(C2=O)C2(C)C=CC3(C)O2)cc1 (stereo unspecified)	-4% (inactive)
Cc1cc(=O)[nH]c(N2CCN(C(c3ccccc3)c3ccccc3)CC2)n1	-6% (inactive)
CCSc1nnc(NC(=O)CSc2nccn2-c2cc(C)cc(C)c2)s1	-2.2% (inactive)
Cc1cc(C(C)(C)C)oc1C(=O)N1CCN(C(=O)c2oc(C(C)(C)C)cc2C)CC1	4% (inactive)
CC(C)NC(=O)c1cnc(N2CCN(c3ccccn3)CC2)c2ccccc12	-9.4% (inactive)
CCOC(=O)C1=C(C)NC(=O)NC1c1ccc(OC)c(Cl)c1 (stereo unspecified)	-1.8% (inactive)
CN(CCC#N)S(=O)(=O)c1ccc2c(c1)c(=O)n(C)c(=O)n2C	-12.5% (inactive)
CCOC(=O)N1CCN(C(=O)C(CC(C)C)NC(=O)C2CCCCC2)CC1 (stereo unspecified)	-6.8% (inactive)
Clc1c(CSc2nc3ccccc3o2)nc2sccn12	13.8% (inactive)
O=C(Nc1nc(-c2cccs2)c(-c2ccccc2)s1)c1ccco1	53.7% (active)
CCC(C)n1ncn(-c2ccc(N3CCN(c4ccc(OCC5COC(Cn6cncn6)(c6ccc(Cl)cc6Cl)O5)cc4)CC3)cc2)c1=O (stereo unspecified)	65.7% (active)
O=C(NCC1CCCO1)C1CCCN(S(=O)(=O)c2cccc3nsnc23)C1 (stereo unspecified)	-15% (inactive)
Cc1ccc(S(=O)(=O)C(C#N)c2nc3ccccc3nc2N2CCCC2)cc1C (stereo unspecified)	53.9% (active)
O=C(NC1CCCCC1)C(c1ccc(F)cc1)N(Cc1ccco1)C(=O)Cn1nnc2ccccc21 (stereo unspecified)	-13.1% (inactive)
CCCCN(C(=O)NC(=O)Nc1ccccc1OC)S(C)(=O)=O	-3.1% (inactive)
O=C(CC1Oc2ccccc2NC1=O)NCCCN1CCN(C2CCCCC2)CC1 (stereo unspecified)	2.6% (inactive)
FC(F)(F)c1cc(-c2ccco2)nc(-n2nc(C(F)(F)F)cc2C2CC2)n1	5.7% (inactive)
CCCC(=O)Nc1ccccc1-c1nnn(CC(=O)Nc2ccc(OC)cc2)n1	-30.9% (inactive)
CCC(=NCCc1ccccc1)C1=C(O)CCC1=O	9.7% (inactive)
